Records with an inconclusive call do not appear. Unmarked numbers belong to inactive results. Calls of active or inactive are those of the source. Calls come from the whole dose curve; as a rule, active = well fitted cell-killing curve with a large enough effect; inconclusive = small, poorly fitted or top-dose-only effect, or effect the other way; inactive = no such curve, though single readings can be large or run the other way.
assay: Quantitative highthroughput screen to assess conditional lethalithy of SEM cells grown in Human Plasma-Like Medium with dialyzed fetal bovine serum (HPLM+ds) (AID 1963882); conditions: SEM B-ALL cells in HPLM+ds, CellTiter-Glo viability, 48 h; series mostly up to 45.8 µM; viability: at the top concentration; note: nearly all actives have a fitted effect of over 35% in size
From the text: Assay Provider: Jason Cantor Ph.D.
Department of Biochemistry
University of Wisconsin-Madison, Madison, WI, USA
Chemical screening studies have identified drug sensitivities across hundreds of cancer cell lines but most putative therapeutics fail to translate. Discovery and development of drug candidates in models that more accurately reflect nutrient levels in human blood is a major challenge. Here we performed high-throughput screens in conventional versus Human Plasma-Like Medium (HPLM) to identify compounds that were "missed" when screening using the artificial culture condition. Sets of conditional anticancer compounds spanned phases of clinical development and included non-oncology drugs were assessed. […] We also traced conditional phenotypes for several chemotherapeutics to availability of HPLM-specific metabolites and confirmed others for compounds whose reported targets are encoded by nonessential genes. Our findings establish generalizable strategies for exploiting conditional lethality in HPLM to reveal therapeutic candidates and mechanisms of action in cancer cells.
Described herein are the results of each viability screens against three cell lines: NOMO1 (an acute myeloid leukemia cell line); P12-Ichikawa (a T-cell acute lymphoblastic leukemia); and SEM (a B-cell ALL). Each assay was screened using 3 different cell culture media: homemade human plasma-Like medium with 10% dialyzed fetal bovine serum (HPLM+ds); RPMI1640 with 10% untreated FBS and 5mM glucose (RPMI+s); and RPMI1640 with 10% dialyzed fetal bovine serum and 5 mM glucose (RPMI+ds).
PROTOCOL TABLE (as described by Inglese J, Shamu CE and Guy RK. 2007)
SEQUENCE No. (e.g., 1, 2, 3, etc.); […] (e.g., Cells, Incubation, Reagent, etc.); VALUE and DESCRIPTION.
1; Cells; 5 uL; white, solid bottom 1536-well Greiner assay plate.
2; Compounds; 23 nL; Kalypsis pin tool (Wako USA) equipped with a 1536-well pin head to transfer to the assay plates.
3; Incubation; 48 hours; 37C incubation.
4; Reagent; 3 uL; CellTiter Glo (Promega).
5; Incubation; 5 min, room temperature
6; Detection; Luminescence, Viewlux PerkinElmer.
NOTES (numbers refer to Sequence numbers above)
1. Briefly, 5 ul of cell reagent was dispensed using a Multidrop Combi Dispenser. The NOMO1 and SEM cells were plated at 500 cells/well and the P12-Ichikawa line at 1000 cells/well.
2. After seeding the cells, 23 nL of MIPE 4.1 library compounds (in DMSO) were added to each plate using a Kalypsys 1536 Pintool dispenser. Bortezomib at final concentration of […] and DMSO were added to each plate as positive and negative controls respectively. For each screen, MIPE 4.1 compounds were added over an eleven-point concentration range […] in 3-fold dilutions.
3. Each plate was covered with a stainless steel gasketed lid to prevent evaporation and incubated for 48 hour at 37C, 95% relative humidity, and 5% CO2.
4-5. Three microliter CellTilter-GloTM luminescent substrate mix (Promega) reagent was added to the assay plate and incubated at room temperature for 5 min.
6. The luminescence signal was measured using a ViewLux (PerkinElmer) multiplate reader with a 2 second exposure time per plate. Data for each compound were normalized as percent viability such that measurements for DMSO and the empty well controls in each plate were defined as 100% and 0%, respectively.
Potency is the fitted concentration of half-maximal effect.

Row | Structure (SMILES) | viability [%] | Potency
1 | CC(C)(O)CC[C@@H](O)[C@](C)(O)[C@H]1CC[C@@]2(O)C3=CC(=O)[C@@H]4C[C@@H](O)[C@@H](O)C[C@]4(C)[C@@H]3CC[C@]12C | 99.8 | –
2 | CC(=O)Nc1cccc(-n2c(=O)n(C3CC3)c(=O)c3c(Nc4ccc(I)cc4F)n(C)c(=O)c(C)c32)c1 | – | 2350 nM (active)
3 | Cc1ccc([C@@H]2O[C@H](CO)[C@@H](O)[C@H](O)[C@@H]2O)cc1Cc1ccc(-c2ccc(F)cc2)s1 | 85.5 | –
4 | CNC(=O)c1nn(C)c2c1C(C)(C)Cc1cnc(Nc3ccc(N4CCN(C)CC4)cc3)nc1-2 | – | 264 nM (active)
5 | Cc1ccnc(NS(=O)(=O)c2ccc(NC(=O)Nc3ccc(S(=O)(=O)Nc4nccc(C)n4)cc3)cc2)n1 | – | 187 nM (active)
6 | CN1CCN(Cc2ccc(NC(=O)Nc3ccc(Oc4cc(NC(=O)C5CC5)ncn4)cc3)cc2C(F)(F)F)CC1 | – | 20.9 nM (active)
7 | CCN(CC)CCOc1ccc(Nc2ncc3cc(-c4c(Cl)cccc4Cl)c(=O)n(C)c3n2)cc1 | – | 1660 nM (active)
8 | COc1nc(-c2ccc3c(c2)OCO3)n(-c2ccc(NC(=O)CSc3ccccc3)cc2)n1 | 101 | –
9 | CO[C@@H](C(=O)N1Cc2[nH]nc(NC(=O)c3ccc(N4CCN(C)CC4)cc3)c2C1)c1ccccc1 | – | 132 nM (active)
10 | O=C1CCCC2=C1C(c1[nH]ncc1Cl)N=C(Nc1nc3ccccc3o1)N2 (stereo not given) | 75.9 | –
11 | O=C(O)C1=CO[C@@H](O[C@@H]2O[C@H](CO)[C@H](O)[C@H](O)[C@H]2O)[C@@H]2C(CO)=CC[C@H]12 | 104 | –
12 | CC[C@H]1CN2CCc3cc(OC)c(OC)cc3[C@H]2C[C@@H]1C[C@@H]1NCCc2cc(OC)c(OC)cc21 | – | 166 nM (active)
13 | OC[C@H]1O[C@@H](n2cnc3c2NC=NC[C@@H]3O)C[C@H]1O | 104 | –
14 | CC[N+](CC)(CC)CCOc1cccc(OCC[N+](CC)(CC)CC)c1OCC[N+](CC)(CC)CC | 85.4 | –
15 | COc1ccc(-c2nc(N3CCOCC3)c3sc(CN(C)c4ncc(C(=O)NO)cn4)cc3n2)cn1 | – | 11.8 nM (active)
16 | O=C1C[C@@H](c2ccc(O)cc2)Oc2cc(O)cc(O)c21 | 95.5 | –
17 | NC(=O)c1cccc(N)c1 | 102 | –
18 | Cc1ccc(C(=O)Nc2cccc(C(F)(F)F)c2)cc1-c1ccc2nc(NCCN3CCOCC3)ncc2c1 | – | 4690 nM (active)
19 | CC(C)[N+]1(C)[C@@H]2CC[C@H]1CC(OC(=O)C(CO)c1ccccc1)C2 (stereo not given in full) | – | 9350 nM (active)
20 | CNC(=O)[C@H](CC1=CN=C2C=CCC=C12)NC(=O)[C@@H](CC(=O)NO)CC(C)C | 89.7 | –

Row | Structure (SMILES) | viability [%] | Potency
21 | CN1CCC[C@H]1CCO[C@](C)(c1ccccc1)c1ccc(Cl)cc1 | 74.1 | –
22 | CC[C@@]1(O)C(=O)OCc2c1cc1n(c2=O)Cc2cc3cc(O)ccc3nc2-1 | – | 52.6 nM (active)
23 | Cn1cc(C2=C(c3c4n(c5ccccc35)CCC(CN)C4)C(=O)NC2=O)c2ccccc21 (stereo not given) | – | 10500 nM (active)
24 | CNS(=O)(=O)Cc1ccc2[nH]cc(CCN(C)C)c2c1 | 102 | –
25 | Cc1ccc(S(=O)(=O)Nc2nc3ccccc3nc2Nc2ccc3nsnc3c2)cc1 | – | 7240 nM (active)
26 | COc1ccc2c(c1)CC[C@H]1[C@@H]2CC[C@]2(C)[C@@H](NCCCCCCN3C(=O)C=CC3=O)CC[C@H]12 | 112 | –
27 | Cc1nccn1CC1CCc2c(c3ccccc3n2C)C1=O (stereo not given) | 84.3 | –
28 | COC(=O)N1CCN(Cc2cccc(NC(=O)Nc3ccc(C)nc3)c2F)CC1 | 88.3 | –
29 | OCCC#Cc1nc(-c2ccc(F)cc2)c(-c2ccncc2)n1CCCc1ccccc1 | 78.9 | –
30 | C[C@@H](Cc1cc2c(c(C(N)=O)c1)N(CCCO)CC2)NCCOc1ccccc1OCC(F)(F)F | 86.5 | –
31 | COC(=O)N[C@H](C(=O)N[C@@H](Cc1ccccc1)[C@@H](O)CN(Cc1ccc(-c2ccccn2)cc1)NC(=O)[C@@H](NC(=O)OC)C(C)(C)C)C(C)(C)C | 99.2 | –
32 | Cc1nnc(NS(=O)(=O)c2ccc(N)cc2)s1 | 84.6 | –
33 | CC(C)c1ccc2c(c1)c(SC(C)(C)C)c(CC(C)(C)C(=O)O)n2Cc1ccc(Cl)cc1 | 108 | –
34 | O=C(CN1C(=O)C2(CCCC2)NC[C@H]1c1cc(F)cc(F)c1)Nc1ccc2c(c1)C[C@@]1(C2)C(=O)Nc2ncccc21 | 79.5 | –
35 | C[C@H]1[C@H](O)O[C@@H]2O[C@@]3(C)CC[C@@H]4[C@H](C)CC[C@@H]1[C@@]24OO3 | – | 4180 nM (active)
36 | Nc1nc(OCc2ccccc2)c2[nH]cnc2n1 | 105 | –
37 | CC(=O)NCC(=O)N1[C@H]2CC[C@H]1c1cc(Nc3ncc(C(F)(F)F)c(NC4CCC4)n3)ccc12 | – | 118 nM (active)
38 | NC(N)=NC(=O)c1nc(Cl)c(N)nc1N | 104 | –
39 | Cc1cc(Nc2nc(N[C@@H](C)c3ccc(F)cc3)c(C#N)cc2F)n[nH]1 | – | 3320 nM (active)
40 | CCCCOCCOc1nc(-c2ccc(C(=O)O)c(F)c2)sc1C | 113 | –
